As usually defined, the inhibition is the relative decrease from the control value, in per cent.

Activity calls are given as the source filed them. How the calls were made is not given here.

Chain of Pantothenate synthetase (Mycobacterium tuberculosis (strain ATCC 25618 / H37Rv)) (P9WIL5 whole entry, looked up): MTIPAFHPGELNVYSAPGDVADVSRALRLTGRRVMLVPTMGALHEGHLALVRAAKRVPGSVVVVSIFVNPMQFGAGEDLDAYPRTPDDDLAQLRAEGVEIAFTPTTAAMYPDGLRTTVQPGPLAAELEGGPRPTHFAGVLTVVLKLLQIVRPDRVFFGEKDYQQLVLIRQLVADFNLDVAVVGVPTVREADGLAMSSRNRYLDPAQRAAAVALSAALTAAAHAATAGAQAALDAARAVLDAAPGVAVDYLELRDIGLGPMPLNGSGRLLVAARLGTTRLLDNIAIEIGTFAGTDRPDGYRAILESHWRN

This test has as its target Pantothenate synthetase (Mycobacterium tuberculosis (strain ATCC 25618 / H37Rv)) (UniProt P9WIL5). Put plainly: Recombinant Mtb pantothenate synthetase (PanC) inhibitors, coupled enzyme, confirmatory (AID 375).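 Further: 0% = full reaction with vehicle and 100% = no enzyme background.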 Particulars: coupled enzyme assay; at 10 µM, active compounds read high.
As to `CCOc1ccc(S(=O)(=O)n2nc(C)cc2C)c2ccccc12`, the inhibition is 0% (inactive).
The result for `COC(=O)c1cccc(NC(=O)CSc2nnc(COc3ccccc3)n2C)c1` reads 0% (inactive); that for `COc1ccccc1CCNC(=O)C1CCCO1` (configuration not stated), 0% (inactive); that for `COc1ccc(OC)c(NS(=O)(=O)Cc2ccccc2)c1`, 0% (inactive).
As for `O=S1(=O)C=C(Oc2ccc(F)cc2)c2ccccc21`, the inhibition was 4% (inactive).
The result for `O=C(c1cccc(F)c1)N1CCc2ccccc21` reads 0% (inactive).
The result for `CCC(C)(C(=O)NC1CCCCC1)N(CC1CCCO1)C(=O)c1ccccn1` (configuration not stated) reads 0% (inactive).
The result for `COc1cccc(NC(=O)c2ccco2)c1` reads 0% (inactive); that for `C=CCSc1nnc2n(-c3ccccc3OC)c(=O)c3c4c(sc3n12)CCC4`, 0% (inactive); that for `CC1(C)CC(=O)C2=C(C1)NC(=O)CC2C(=O)NCc1ccc(F)cc1` (configuration not stated), 0% (inactive).
In the case of `CC(C)C(NC(=O)c1ccco1)C(=O)NCC(c1ccco1)N1CCCCC1` (configuration not stated), the inhibition was 3% (inactive).
The result for `CCOC(=O)N1CCN(C(=O)COc2ccc(Br)cc2Cl)CC1` reads 0% (inactive); that for `C/C=C/CSc1nc2c(c(=O)[nH]c(=O)n2C)n1Cc1ccc(C)cc1`, 4% (inactive); that for `COc1cccc(NC(=O)c2ccccc2NS(C)(=O)=O)c1`, 0% (inactive).
Consider `CCCNS(=O)(=O)c1ccc(OCC(=O)NCc2ccco2)cc1`, for which the inhibition was 2% (inactive).
The result for `CCOC(=O)Cn1nnnc1C(C(C)C)N(Cc1cc2c(C)cc(C)cc2[nH]c1=O)C1CCCC1` (configuration not stated) reads 0% (inactive); that for `CC(C)(C)n1nnnc1C(c1cccc(C#N)c1)N1CCC(Cc2ccccc2)CC1` (configuration not stated), 2% (inactive).

These data come from PubChem BioAssay.
